Most compounds without a hit are left out; they make up all but 15% or so of the library.
HCMV inh = qHTS Assay for inhibitors of the human cytomegalovirus (HCMV). 410,000 compounds, 4.5% hits. AID 1259415, 2018. activity change, negative = inhibition, % at 57.5 µM. HFF cells, HCMV-luciferase reporter, 72 h; stronger effect = lower value; in the data active = activity change below about -60%; inconclusive = no clear call, values can overlap the other calls; inactive = above about -39%; note: % is set by controls: 0 for no effect and ±100 for the full control effect
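Luciferase read-out from HCMV-luciferase-infected HFFs (MOI 1 PFU/cell) 72 h post infection at 37C; compounds added after 16 h cell attachment; activity normalized between buffer-only basal and Salinomycin (10uM) inhibitor controls.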
Pf growth 96h = Primary qHTS for delayed death inhibitors of the malarial parasite plastid, 96 hour incubation; Potency, µM (top dose mostly 28.7 µM), for the others: at the highest dose activity change, negative = inhibition, usual class: inhibitors; P. falciparum luciferase reporter growth, 96 h; 320,000 compounds, 6.9% hits; note: potency is the fitted concentration of half-maximal effect; % is set by controls: 0 for no effect and ±100 for the full control effect
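Delayed-death screen, second-generation endpoint: infected erythrocytes, 2% hematocrit, 0.05% parasitemia final; 96 hours at 37 C, 5% CO2; luciferase detection reagent; luminescence decrease equals reduced growth.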
SARS PLpro yeast = qHTS of Yeast-based Assay for SARS-CoV PLP; 330,000 compounds, 0.19% hits; AID 485353, 2010; S. cerevisiae expressing SARS-CoV PLpro, growth rescue; Potency, µM (titrated, usually from 32.9 µM), for inactives: top-dose activity, positive = growth rescue, hits mostly activators; calls by dose curve; note: potency is the fitted concentration of half-maximal effect; 0% is about no effect; nearly all actives have a fitted effect of over 55% in size
HCV inhibitor = qHTS Assay for Inhibitors of Hepatitis C Virus (HCV) | 340,000 compounds, 3.4% hits | Huh7.5.1 HCVcc-Cre infection, luciferase reporter, 44 h | Potency, µM (top dose mostly 41.8 µM), without a hit: at the highest dose activity change, negative = inhibition, hits mostly inhibitors; note: potency is the fitted concentration of half-maximal effect; % is set by controls: 0 for no effect and ±100 for the full control effect
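Seed cells (1,000/well) for 4 h; treat with compound and infect with HCVcc-Cre, moi about 0.5. Incubate 44 h, then detect luciferase activity.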
Sm TGR block = qHTS Assay for the Inhibitors of Schistosoma Mansoni Peroxiredoxins. Schistosoma mansoni thioredoxin glutathione reductase (TGR), Q962Y6. Potency, µM (highest dose often 114 µM), for the others: top-dose activity change, negative = inhibition, actives largely listed as inhibitors. 360,000 compounds, 3% hits. purified TGR, DTNB reduction, TNB absorbance 405 nm; note: potency is the fitted concentration of half-maximal effect; % is set by controls: 0 for no effect and ±100 for the full control effect; nearly all actives have a fitted effect of over 60% in size
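First, TGR (20 nM dispensed) and NADPH were mixed with compound. Second, a 15 min room-temperature incubation followed. Third, further NADPH and then DTNB were added to start the reaction. Finally, TNB absorbance was monitored kinetically.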
Pf growth 48h = Primary qHTS for delayed death inhibitors of the malarial parasite plastid, 48 hour incubation; Potency, µM (series often up to 28.7 µM), for the others: at the top dose activity change, negative = inhibition, actives largely listed as inhibitors; AID 504832, 2011; P. falciparum luciferase growth in erythrocytes, 48 h; 310,000 compounds, 5.9% hits; note: potency is the fitted concentration of half-maximal effect; % is set by controls: 0 for no effect and ±100 for the full control effect
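First compound was added to culture medium, then infected red cells at 0.1% parasitemia and 2% hematocrit (final). After incubation at 37 C under 5% CO2, luciferase detection reagent was dispensed and light output recorded.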
Numbers without * were called inactive; ? = inconclusive; . = no result given; [ ] = remark or other dose. Unless noted, calls come from the whole dose curve; as a rule, active = well fitted curve in the direction sought with a large enough effect; inconclusive = small, poorly fitted or top-dose-only effect, or another doubt; inactive = no such curve, though single readings can be large; an effect the other way counts as inactive or inconclusive.

SMILES	HCMV inh	Pf growth 96h	SARS PLpro yeast	HCV inhibitor	Sm TGR block	Pf growth 48h
COc1cc(C(=O)OCCc2cc3ccccc3c(=O)o2)cc(OC)c1OC	2.6	?	2.0%	3.55µM*	-21.1%	?
COc1ccccc1C(=O)NCCSCc1ccccc1Cl	-9.0	2.94µM*	-13.1%	?	-18.8%	7.38µM*
COC(=O)/C(=C\C(=O)c1ccccc1)Nc1ccc(OC)cc1	38.4	126.9%	-0.5%	11.8%	23.4%	110.5%
CCCCCCN(C(=O)CCCCCN1C(=O)NC(c2ccc(-c3ccccc3)cc2)C(C(=O)OCc2ccccc2)=C1C)C(C(=O)NCCCC)c1cccc(C(=O)OC)c1 (centres undefined)	13.3	1.65µM*	2.0%	.	-3.1%	1.85µM*
O=C(Nc1ccc(N2CCCC2)cc1)c1ccc(Br)o1	105.5	?	0.9%	-29.1%	0.0%	?
CCC(=O)NC1=C(NC(C)c2ccccc2)C(=O)c2ccccc2C1=O (centres undefined)	-9.6	0.928µM*	-4.1%	-2.2%	?	.
Nc1nnc(-c2ccc([N+](=O)[O-])o2)s1	-17.6	.	.	?	.	.
O=C(NCC1(c2ccccc2)CCOCC1)c1cccs1	-19.8	15.7%	-0.6%	24.0%	0.8%	-1.2%
Cc1ccc(N)c2c1OCCC2=O	-12.6	15.9%	-7.7%	-4.0%	-6.3%	?
C[N+](C)(C)CCN1CCc2ccccc21	-11.5	.	.	.	.	.
C[C@@H](NC(=O)[C@@H]1[C@@H](CO)[C@@H]2Cn3c(cccc3=O)[C@@H]2N1C(=O)C1CC1)c1ccccc1	0.5	.	.	.	.	.
Cc1ccc(C)c(CN2C(=O)c3ccccc3S(=O)c3ccc(C(=O)N4CCCCC4)cc32)c1 (centres undefined)	0.8	.	.	.	3.3%	.
O=C(Cc1ccc(Cl)cc1)Nc1cc(Cl)ccn1	-36.4	.	.	?	.	.
Cc1cccc(OCc2nc(-c3nonc3N)no2)c1C	60.4	?	-8.9%	-9.0%	12.5%	63.0%
CCCOC(=O)C[N+](C)(C)CCOC1CC2CCC1(C)C2(C)C (centres undefined)	?	1.47µM*	0.0%	14.8%	-4.6%	1.85µM*
CCn1c(COc2ccccc2C)nnc1SCC(=O)OC	3.1	?	-1.2%	9.0%	-17.2%	0.0%
NC(=O)N/N=C/c1ccc(OCc2cccc(Cl)c2)cc1	-33.7	2.7%	-1.5%	-3.0%	.	25.9%
COC(=O)c1ccc(NC(=O)CC2Nc3cc(C)c(C)cc3NC2=O)cc1 (centres undefined)	-98.6*	.	.	.	0.8%	.
O=C(O)CSc1ncnc2scc(-c3ccccc3)c12	-13.5	8.6%	-0.3%	11.0%	-3.4%	9.1%
CCCCn1c(SCC(=O)Nc2ccc(OC)cc2)nc2ccc(N3CCOCC3)cc2c1=O	45.3	?	-3.0%	5.3%	28.2µM*	?
COc1ccc(-c2cc(C(F)F)n3ncc(C(=O)N4CCc5ccccc54)c3n2)cc1	20.7	1.2%	1.4%	?	11.2µM*	?
COc1ccccc1N1CCN(C(=O)c2cc(-c3ccc(F)cc3)[nH]c2C)CC1	21.5	-3.6%	-4.2%	?	11.5%	13.1µM*
CCOC(=O)N/N=C/C=C/c1ccccc1	26.1	?	-24.6%	0.9%	-4.8%	73.4%
O=C(O)/C=C/c1cnn(-c2ccccc2)c1	3.1	381.0%	0.0%	13.0%	2.5%	191.5%
Cc1ccccc1CSc1ncc(Cl)c(C(=O)Nc2nc3ccc(F)cc3s2)n1	-0.2	.	.	.	-6.5%	.
SMILES	HCMV inh	Pf growth 96h	SARS PLpro yeast	HCV inhibitor	Sm TGR block	Pf growth 48h
O=C(NCc1ccncc1)c1ccc2nc(Cc3ccccc3F)oc2c1	22.2	?	-3.2%	.	65.3%	15.1%
O=[N+]([O-])c1ccc(N(CCO)CCO)c2c1no[n+]2[O-]	-99.0*	.	.	.	.	.
CCOC(=O)c1c(NC(=S)NC(=O)c2ccc(Cn3cc(Cl)cn3)o2)sc2c1CCC(C)C2 (centres undefined)	-71.0*	86.8%	-3.7%	?	0.2%	38.9%
COc1ccc(N2CCC(CNC(=S)Nc3c(C)cc(C)cc3C)C2)cc1 (centres undefined)	-70.2*	?	-0.9%	?	6.8%	11.7µM*
C=CCN(CC=C)C(=S)Nc1ccccc1	-20.3	?	?	22.8%	3.8%	?
CC(c1ccccn1)N(Cc1ccco1)C(=S)Nc1cccc(F)c1 (centres undefined)	-26.7	?	0.0%	20.3%	-6.0%	10.8%
COc1ccc(N2CCN(Cc3cc(=O)oc4cc(C)c(Cl)c(C)c34)CC2)cc1	-21.3	-21.3%	-2.6%	1.8%	-27.4%	4.15µM*
Cc1ccc(OCCCn2c(C3CC(=O)N(c4cccc(Cl)c4)C3)nc3ccccc32)c(C)c1 (centres undefined)	16.7	.	.	.	2.6%	.
CCSc1nnc(NC(=O)c2ccccn2)s1	9.9	11.1%	-12.3%	?	1.3%	2.94µM*
CC(=O)N1c2ccc(S(=O)(=O)N3CCC(C(=O)NCc4ccc(C)cc4)CC3)cc2CC1C (centres undefined)	?	11.7µM*	-1.4%	?	-15.2%	?
CC(CC1C(C#N)=C(N)OC2=C1C(=O)CCC2)c1ccccc1 (centres undefined)	-9.3	3.1%	1.6%	?	1.26µM*	-6.3%
CC1=C(C(=O)Nc2ccccc2C)C(c2ccc[nH]2)n2ncnc2N1 (centres undefined)	-3.1	.	.	.	?	.
CC[C@]12c3[nH]c4ccc(Cl)cc4c3CCN1C(=O)[C@@H](CC(=O)NC/C=C(\C)CCC=C(C)C)C[C@@H]2C(=O)N1CCN(C(=O)C2CC2)CC1	?	.	-6.2%	22.4µM*	.	.
CCCCOc1cccc(C(=O)N(Cc2ccccc2)C2CCS(=O)(=O)C2)c1 (centres undefined)	-24.8	-3.6%	-1.0%	6.9%	-1.8%	-27.2%
CCCN1CCN(CC2=C(C(=O)OCC)C(c3cccc(OC)c3OC)NC(=O)N2)CC1 (centres undefined)	-2.8	.	.	.	89.1µM*	.
CC(C)(C)CC(=O)NC(=S)NCCc1ccccc1	162.2	11.7µM*	26.5%	-7.2%	-34.1%	-12.4%
CCOC(=O)/C(C#N)=N/Nc1c(C)n(C)n(-c2ccccc2)c1=O	3.5	?	-0.4%	10.8%	-7.4%	-25.0%
CC1(C)NC(=O)N(CC(=O)N2CCCC(C(F)(F)F)C2)C1=O (centres undefined)	-14.4	20.6%	3.9%	23.4%	3.1%	?

Source: PubChem (National Center for Advancing Translational Sciences (NCATS))
